The values below come from PubChem BioAssay (NCI).

The panel holds about 83,000 compounds, 20% with a hit somewhere; the sample as a whole holds those more often.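 Single-dose data. Exposure time 48 hours. Values below 10 considered active.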 Unmarked numbers belong to inactive results. The source made the active and inactive calls.

The subject of the assay is UACC-62 melanoma. The assay can be described thus: NCI-60 one-dose screen, 48 h (100 = growth as untreated, 0 = no growth, -100 = all killed). As to conditions: 10 µM. As to the method: Growth inhibition of the UACC-62 human tumor cell line is measured as a screen for anti-cancer activity. Cells are grown in 96 well plates and exposed to the test compound for 48 hours. Compounds are tested at a single concentration, which is 10^-5 M for most compounds. The reported endpoint is percent growth (GI% or GIPRCNT), where numbers from 0 - 100% represent growth inhibition, and numbers from -100% - 0 represent cell death. For example, a value of 40 represents 60% growth inhibition. A value of 0 means no net growth occurred over the course of the experiment. A value of -40 indicates 40% of cells at the beginning of the experiment died by the end of the experiment. A value of -100 means all cells are dead at the end of the experiment.
NCI-60 Human Tumor Cell Lines Screen was performed using the standard one-dose NCI protocol, which is described in more detail at https://dtp.cancer.gov/discovery_development/nci-60/default.htm.
Compounds with GIPRCNT values below 10 were considered active. Activity score was based on GIPRCNT using the following formula: […]
Score is 0 for GIPRCNT values of 100 or above, 50 for GIPRCNT values of 0, and 100 for GIPRCNT values of -100.
In the case of `O=C1Nc2cc(-c3ccc(NC(=O)c4cccs4)cc3)ccc2/C1=C/c1ccc[nH]1`, the growth is 80.8%.

Regarding `CCCCCCCCCCCCCCCCCCCC(=O)NCCc1c[nH]c2ccc(O)cc12`, the growth is 99.7%. Regarding `C=C1CCC2C3(C)COC(c4c(F)cccc4F)OC3CCC2(C)C1C/C=C1/C(=O)OCC1O` (stereo not given), the growth is -4.04% (active).

In the case of `Nc1cccnc1/C=N/NC(=S)NCCNC(=O)c1ccc(-n2nc(-c3ccccc3O)nc2-c2ccccc2O)cc1`, the growth is -62.6% (active). Under `O=c1[nH][nH]c(Nc2ccccc2)c1N=Nc1ccc(F)cc1` stands 92.1%; under `COc1ccc2nc(Nc3cccc(NC(=O)c4ccc(CN5CCN(C)CC5)c(C(F)(F)F)c4)c3)ccc2c1`, -93% (active). Under `CO[C@@H]1CSSC1Cn1nc(-c2ccc(Oc3ccccc3)cc2)c2c(N)ncnc21` (stereo not given in full) stands -53.9% (active); under `O=C(c1ccc(O)cc1)C1[C@H](c2ccccc2Br)[C@@H](c2ccccc2)NC12C(=O)Nc1ccc(Br)cc12` (stereo not given in full), 42.3%. Under `CCCCCCCCCCCCCCCCCCCC(=O)NCCc1c[nH]c2ccc(OC(=O)NOCCOCCOCCOCCOCCOCCOCCOCCOCCOCCOCCOCCOCCOCCOCCOCCOCCOCCOCCOCCOCCOCCOC)cc12` stands -69.4% (active); under `O=C(NO)c1ccc(CN2CCN(c3nc(-c4ccccc4)c4ccccc4n3)CC2)cc1`, -23.9% (active). For `Cn1cc(-c2cc(N)n3nc(-c4c[nH]c5ccc(Br)cc45)cc3n2)c2cc(Br)cnc21`, the growth was -75% (active). In the case of `O=S(=O)(c1ccc(Cl)cc1)c1nc(-c2ccccc2)oc1S(=O)(=O)c1ccc(Cl)cc1` it was 90.4%; in that of `CN(C)c1nc(NCCNS(=O)(=O)c2ccc(C(=O)/C=C/c3ccccc3)cc2)nc(Nc2ccc(F)cc2)n1`, 26.5%; in that of `CN1C(=O)/C(=C/c2ccc3ncsc3c2)NC1=NC12CC3CC(CC(O)(C3)C1)C2`, -7.72% (active). With `CN1CCN(c2ccc(Nc3nc(NCCCNC(=O)C4CCCCC4)c4sccc4n3)cc2)CC1`, the growth was 48.5%. For `COc1ccc(OC)c(-c2cc(-c3c[nH]c4ccccc34)nc(N)c2C#N)c1`, the growth is -8.1% (active). In the case of `COc1cc(/C=C/C(=O)c2ccc(NC(=O)CSc3nnc(-c4c[nH]c5ccccc45)n3-c3ccccc3)cc2)cc(OC)c1OC` it was 59.1%. Under `COc1cc2c3c(n(CCCNCCO)c(=O)c2cc1OC)-c1nc2c(cc1C3=O)OCO2` stands 1.57% (active). Regarding `CC1(c2ccccc2)NC(=O)N(CC(=O)Nc2ccc(C(=O)/C=C/c3ccccc3)cc2)C1=O` (stereo not given), the growth was 36.5%. As for `N#Cc1ccc(-c2nn(-c3ccc(C(=O)O)cc3)cc2CNc2cc(Cl)cc(Cl)c2)cc1`, the growth was 28.5%. Under `[2H]C([2H])([2H])Oc1ccc2ncc(C#Cc3cncc(C(=O)Nc4ccc(CN5CCN(C)CC5)c(C(F)(F)F)c4)c3)n2n1` stands -77.5% (active); under `CCOC(=O)CNC(=O)CN(Cc1ccccc1)C(=O)[C@@]1(C)CCC[C@]2(C)[C@H]3CC4C(C(C)C)=C[C@]3(CC[C@H]21)[C@@H]1C(=O)CCC(=O)[C@H]41`, 38.9%; under `COc1ccc(-c2ccc(/C=N/NC(=O)c3[nH]c4ccc(Br)cc4c3-c3ccccc3)o2)cc1`, 30.4%.

As to `COC1CC(Cn2cc(COc3ccc4ccc(=O)oc4c3)nn2)C(OCc2ccccc2)C(OCc2ccccc2)C1OCc1ccccc1` (stereo not given), the growth was 82.6%. Under `C=C1CCC2C3(C)COC(c4ccccc4F)OC3CCC2(C)C1C/C=C1/C(=O)OCC1O` (stereo not given) stands -7.01% (active); under `Cn1cc(-c2cc(N)n3nc(-c4c[nH]c5ccc(Br)cc45)cc3n2)c2cccnc21`, -93.9% (active). In the case of `COc1nccnc1NS(=O)(=O)c1ccc(NC2=C(Cl)C(=O)c3nc(C)ccc3C2=O)cc1` it was 101%; in that of `C=CC(=O)Nc1ccc(C(=O)/C=C/c2ccc(N(C)CCF)cc2)c(O)c1`, -42.6% (active). In the case of `O=C(c1ccc(O)cc1)C1[C@H](c2ccccc2Br)[C@@H](c2ccccc2)NC12C(=O)Nc1ccc(Cl)cc12` (stereo not given in full) it was 6.97% (active); in that of `O=C(CSc1nnc(-c2ccc3nc(-c4ccccc4)[nH]c3c2)o1)Nc1ccc(Br)cc1`, 59.8%; in that of `CC(C)(C)c1ccc(NCc2cn(-c3ccc(C(=O)O)cc3)nc2-c2ccc(C#N)cc2)cc1`, 8.63% (active).

On to `COc1ccc(C(=O)/C=C/c2ccc(Cl)c(C(F)(F)F)c2)cc1S(N)(=O)=O`, for which the growth was -98.7% (active). On to `C[C@H]1[C@H](C)CC[C@]2(COC(=O)CCC(=O)NCC#CCN3CCNCC3)CC[C@]3(C)C(=CC[C@@H]4[C@@]5(C)CCCNC(C)(C)[C@@H]5CC[C@]43C)[C@H]12`, for which the growth was 46.7%. Turning to `COc1ccc(-c2cc(C(=O)N=Nc3c(O)[nH]c4ccc(F)cc34)c3ccccc3n2)cc1`, the growth was 81.4%.

Consider `CN(CCF)c1ccc(/C=C/C(=O)c2ccc(N)cc2O)cc1`, for which the growth is 90.1%. In the case of `Cc1ccc2nc(COc3ccc(C(=O)NNC(=S)NCCc4ccccc4)cc3)[nH]c2c1`, the growth was 49.9%. In the case of `CN1CCN(c2ccc(C(=O)/C=C/c3cc(C(F)(F)F)ccc3Cl)cc2)CC1` it was -79.9% (active); in that of `CC1(c2ccccc2)NC(=O)N(CC(=O)Nc2ccc(C(=O)/C=C/C=C/c3ccccc3)cc2)C1=O` (stereo not given), 43.1%. In the case of `CC1=C(C(=O)OC(C)C)C(c2ccc(O)cc2)NC(=S)N1` (stereo not given) it was 93.4%. Under `COc1ccc2[nH]cc(/C=N/Nc3cccc(Cl)n3)c2c1` stands 61.8%.
